High-throughput results from PubChem BioAssay.
This is a sample that favours compounds with a hit; in the whole collection about 4.6% have one here.
Tau filament bind – qHTS Assay for Tau Filament Binding; Potency, µM (series often up to 57.1 µM), inactives show top-dose activity change, negative = inhibition; AID 596, 2007; recombinant tau filaments, thioflavin S fluorescence, 15 h; filaments grown with octadecylsulfate alongside compound; actives 2% (n = 71,000); Microtubule-associated protein tau (Homo sapiens), P10636;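 also: % is scaled to controls: 0 for no effect and ±100 for the full control effect; actives lower thioflavin S fluorescence by blocking filaments or displacing dye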
Target sequence (P10636 whole entry, looked up): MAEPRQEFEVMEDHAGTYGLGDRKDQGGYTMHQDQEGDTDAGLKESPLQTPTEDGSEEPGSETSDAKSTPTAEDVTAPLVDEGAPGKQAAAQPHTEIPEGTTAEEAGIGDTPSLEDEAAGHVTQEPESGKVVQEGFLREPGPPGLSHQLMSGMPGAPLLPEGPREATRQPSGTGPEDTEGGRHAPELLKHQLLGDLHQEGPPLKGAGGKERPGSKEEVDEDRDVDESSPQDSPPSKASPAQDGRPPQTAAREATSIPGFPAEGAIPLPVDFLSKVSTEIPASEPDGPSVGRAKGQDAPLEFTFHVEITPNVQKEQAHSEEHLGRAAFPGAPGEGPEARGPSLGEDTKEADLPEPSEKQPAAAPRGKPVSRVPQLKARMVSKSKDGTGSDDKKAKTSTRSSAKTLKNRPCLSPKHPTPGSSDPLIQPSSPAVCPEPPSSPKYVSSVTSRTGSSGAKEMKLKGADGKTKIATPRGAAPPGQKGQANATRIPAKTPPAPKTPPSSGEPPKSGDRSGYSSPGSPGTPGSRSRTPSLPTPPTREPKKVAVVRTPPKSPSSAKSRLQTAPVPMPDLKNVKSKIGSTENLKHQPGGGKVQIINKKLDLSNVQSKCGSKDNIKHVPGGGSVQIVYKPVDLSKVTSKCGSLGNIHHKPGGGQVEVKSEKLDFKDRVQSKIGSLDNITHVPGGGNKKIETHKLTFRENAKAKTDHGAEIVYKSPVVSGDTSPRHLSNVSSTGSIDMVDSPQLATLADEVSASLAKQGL
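Recombinant tau protein (human, 1 uM final) plus 30 uM ODS in HEPES pH 7.4 with NaCl, DTT and thioflavine S. Compound present from the start; fluorescence at 510 nm after 15 h, 37 C.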
USP2a inh – qHTS Assay for Inhibitors of Ubiquitin-specific Protease USP2a; actives 0.1% (n = 60,000); Potency, µM (series often up to 38.3 µM), for inactives: at the highest dose activity change, negative = inhibition, actives largely listed as inhibitors; USP2a enzymatic assay, qHTS inhibition; also: nearly all actives have a fitted effect of over 60% in size
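USP2 core (20 nM final) was preincubated with compound for 30 min at RT in 20 mM Tris-HCl pH 8.0, 2 mM CaCl2, 2 mM beta-mercaptoethanol; Ub-PLA2 (20 nM) plus NBD C6-HPC (20 uM) then added, fluorescence read after 2.5 h.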
PK Bst – Pyruvate Kinase; actives 1.2% (n = 51,000); Potency, µM; purified pyruvate kinase, luminescence ATP production; ribose 5-phosphate activator present at AC10; in the data active = potency below about 11 µM; inconclusive = mostly about 12 µM to 25 µM;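 the screen sought inhibitors and activators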;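 also: scaled between full activation by ribose 5 phosphate and full inhibition by luteolin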
Hsp90 Hop PPI – qHTS Assay for Disrupters of an Hsp90 Co-Chaperone Interaction | Hsp90 C-terminal peptide / TPR2A (Hop) interaction, human | AlphaScreen TPR2A-His6 binding biotin-Hsp90 C-terminal peptide | Potency, µM (titrated, usually from 57 µM), for inactives: at the top dose activity change, negative = inhibition | actives 0.44% (n = 71,000); active = well fitted curve in either direction with a large enough effect; inconclusive = small, poorly fitted or top-dose-only effect, or another doubt; also: % is scaled to controls: 0 for no effect and ±100 for the full control effect
15-hLO inh – qHTS Assay for Inhibitors of 15-hLO (15-human lipoxygenase); AID 887, 2007; actives 1.4% (n = 74,000); purified 15hLO-1, xylenol orange hydroperoxide absorbance; Potency, µM (highest dose often 57.1 µM), inactives show at the top dose activity change, negative = inhibition, usual class: inhibitors; also: % is scaled to controls: 0 for no effect and ±100 for the full control effect; nearly all actives have a fitted effect of over 55% in size
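Quantitative HTS in 25 mM Hepes pH 7.5 containing 0.01% Triton X-100: human 15hLO-1 at 40 nM, arachidonic acid at 50 uM, 6 min turnover. Product quantified via ferrous oxidation/xylenol orange, 573:405 nm absorbance ratio.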
GBA activity – Glucocerebrosidase; Lysosomal acid glucosylceramidase (Homo sapiens), P04062; purified enzyme, resorufin glucoside fluorescence (screen aimed at inhibitors), 20 min; Potency, µM; actives 1.1% (n = 48,000); AID 360, 2006; in the data active = potency below about 15 µM; inconclusive = mostly about 16 µM to 33 µM;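 also: the screen sought inhibitors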
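Compounds titrated against 0.2 nM normal enzyme, 30 uM resorufin beta-D-glucopyranoside substrate, citrate/phosphate buffer with taurocholate and tween-20, pH 5.9. Reaction ran 20 min at room temperature; fluorescence (Ex 548/Em 600) gave AC50.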
Starred values were filed as active, the others as inactive; i = inactive; ? = inconclusive; nt = not tested or not shown; ! = repeats disagree; [ ] = dose if it differs, or a comment. Unless noted, calls follow the shape of the dose curve; as a rule, active = well fitted curve in the direction sought with a large enough effect; inconclusive = small, poorly fitted or top-dose-only effect, or another doubt; inactive = no such curve, though single readings can be large; an effect the other way counts as inactive or inconclusive. Potency is read from the fitted curve at half-maximal effect.

SMILES	Tau filament bind	USP2a inh	PK Bst	Hsp90 Hop PPI	15-hLO inh	GBA activity
CCCc1nc2ccccc2c(=O)n1/N=C/c1ccc(O)cc1O	3.5%	3.9%	>57	-2.1%	-2.6%	>76.9
C[n+]1cc2c3c(ccc2c2ccc4cc5c(cc4c21)OCO5)OCO3	?	?	nt	-7.0%[26 µM]	10µM*	nt
C#CCCCC(=S)Nc1ccccc1	8.2%	nt	nt	?	nt	nt
COc1ccc(F)cc1S(=O)(=O)NC(Cc1ccccc1)C(N)=O (stereo unspecified)	-3.3%	3.3%	>57	0.3%	-1.9%	>76.9
CCC(=O)c1cc2c(C)cc(=O)oc2c(C)c1O	11.8%	7.0%	>57	-0.7%	3.2%	nt
CCc1ccc(C2=Nn3c(nnc3-c3cccs3)SC2)cc1	3.7%	?	i	-5.8%	-16.3%	8.15*
CC(=C1C(=O)c2ccccc2C1=O)N1CCc2ccccc2C1	?	1.0%	>57	-5.0%	36.0%	>76.9
COc1ccc(/C=C/C(=O)c2cccs2)cc1OC	nt	nt	nt	nt	-21.2%[25.6 µM]	nt
COc1ccc(/C=C/C(=O)c2ccc(O)cc2O)cc1OC	nt	-3.7%	nt	nt	15.8µM*	nt
CCCCN(CC)CCNS(=O)(=O)c1cccc2cccnc12	-29.8%	nt	nt	-4.6%	?	nt
CCSc1ncc(Cl)c(C(=O)Nc2ccc(S(=O)(=O)Nc3onc(C)c3C)cc2)n1	9.2%	-4.9%	>57	-6.2%	-14.6%	>76.9
CCOc1ccc2nc(NC(=O)CSc3nnc(-c4ccncc4)n3CC3CCCO3)sc2c1 (stereo unspecified)	-15.0%	nt	4.67*	1.1%	5.7%	>76.9
COc1cc2cc(C(c3nnnn3C3CCCC3)N3CCc4ccccc43)c(=O)[nH]c2cc1OC (stereo unspecified)	-1.4%	?	>57	?	20µM*	nt
O=C(NCc1ccncc1)C12CC3CC(CC(C3)C1)C2	3.9%	-8.0%	>57	2.7%	-25.7%	>76.9
COc1ccc2c(c1)N(C[C@@H](C)CN(C)C)c1ccccc1S2	10µM*	9.0%[17.1 µM]	nt	-6.8%[26 µM]	-3.1%[25.6 µM]	nt
COc1cccc(OCC(O)CN(CCO)Cc2ccccc2)c1 (stereo unspecified)	-0.7%	11.4%	>57	1.1%	3.4%	13.2*
Cc1ccc(CCNC(=O)C2CCN(S(=O)(=O)c3cccc4nonc34)CC2)cc1	-9.7%	6.7%	>57	-3.9%	-7.1%	>76.9
CCCNC(=O)N1CCN(S(=O)(=O)c2ccc(C)cc2)CC1	4.9%	2.2%	>57	0.2%	6.3%	>76.9
O=C(O)C(S)[C@@H](S)C(=O)O (stereo partly specified)	nt	-18.8%	nt	nt	7.94µM*	nt
Cc1ccc(-c2csc3nnc(SCC(=O)Nc4cccc(C)n4)n23)cc1	20µM*	32.5%	>57	-17.7%	14.4%	>76.9
CC(=O)Nc1c(Cl)n(C(C)=O)c2ccccc12	20µM*	0.5%	nt	-8.3%	5.5%	nt
CCCSc1nc(C)c(-c2csc(C(C#N)=C3CCCC3)n2)cc1C#N	15.8µM*	26.9%	>57	9.1%	?	nt
O=C(O)CCN1C(=O)C(=C2CCCCCC2)SC1=S	4.3%	-5.1%	>57	-2.5%	-15.2%	>76.9
O=c1c2ccccc2nc(-c2ccco2)n1Cc1ccccc1	0.8%	8.7%	>57	-3.8%	-5.7%	>76.9
CCOCCCNCC(=O)Nc1ccccc1N1CCOCC1	-1.2%	-0.9%	>57	-1.9%	0.3%	>76.9
SMILES	Tau filament bind	USP2a inh	PK Bst	Hsp90 Hop PPI	15-hLO inh	GBA activity
O=C(O)C1CCCCC1C(=O)NCCCc1ccccc1 (stereo unspecified)	-2.2%	0.5%	>57	-3.2%	2.6%	>76.9
O=C1c2oc3ccccc3c(=O)c2C(c2cccc(O)c2)N1CCCN1CCOCC1 (stereo unspecified)	-21.1%	nt	nt	-1.1%	-9.4%	nt
CCOC(=O)c1sc(=S)n(-c2cc(OC)ccc2OC)c1N	0.3%	-3.7%	>57	-7.2%	12.6µM*	>76.9
COc1cc(C2c3c(oc4c(C)cc(C)cc4c3=O)C(=O)N2Cc2cccnc2)ccc1O (stereo unspecified)	5.2%	33.2%	>57	1.8%	6.1%	>76.9
Clc1ccc(-c2nnc(-c3ccccc3)o2)c(Cl)c1	3.3%	-6.1%	2.55*	?	-11.9%	>76.9
NC(=O)CSc1nc2sc3c(c2c2ncnn12)CCCC3	3.4%	18.0%	1.3*	-4.1%	0.0%	>76.9
Cc1[nH]c(-c2ccco2)nc1C(=O)O	-2.2%	-1.4%	>57	-9.7%	-0.4%	>76.9
COc1ccc(-c2nc(N)ncc2-c2csc(C)n2)c(O)c1	-4.4%	-1.6%	>57	-3.1%	7.0%	>76.9
COc1ccc(-c2cc(OC)c3c(C)oc(C)c3c(=O)c2)cc1OC	25.1µM*	8.1%	>57	-11.1%	-22.9%	>76.9
Nc1cc(C(=O)O)ccc1Nc1ccccc1	-15.6%[11.4 µM]	-0.2%[7.66 µM]	nt	-8.5%[11 µM]	-9.0%[11.4 µM]	nt
COc1cc(CN2CCC(C(=O)NC3CCCC3)CC2)cc(OC)c1O	6.6%	-16.0%	>57	-8.5%	25.1µM*	>76.9
COC(=O)C1=C(C)NC(=O)CC1c1ccccc1F (stereo unspecified)	2.1%	7.8%	nt	-8.2%	7.9%	nt
CCOC(=O)c1ccc(N2CSC3=C(C#N)C(c4cccs4)CC(=O)N3C2)cc1 (stereo unspecified)	3.8%	nt	nt	-2.7%[2.3 µM]	12.6µM*	nt
COc1ccc(C(=O)N2CCC3(CCN(C)CC3)CC2)cc1	15.8µM*	-15.8%	nt	-12.1%	1.7%	nt
CCOc1ccc2c(ccc(/C=C\c3cc(C)c4cccnc4c3O)[n+]2C)c1	0.631µM*	nt	nt	?	69.3%[11.4 µM]	nt
COc1ccc(OC)c(S(=O)(=O)Nc2ccc(O)c(Sc3ncn[nH]3)c2)c1	11.8%	-5.7%	>57	-5.3%	12.6µM*	>76.9
O=C(Nc1ccc(N2CCOCC2)cc1)C1(S(=O)(=O)c2ccccc2)CC1	-9.4%	-4.1%	nt	?	1.2%	nt
C/C(=C\c1ccccc1)CN1CCN(c2ccccc2)CC1	-19.9%	?	nt	10.0%	15.8µM*	nt
N#Cc1cc2nc(O)c(O)nc2cc1[N+](=O)[O-]	39.8µM*!	1.5%	nt	-4.3%	?	nt
C[C@@H](CN1c2ccccc2Sc2ccccc21)N(C)C	12.6µM*!	2.7%[17.1 µM]	nt	0.5%[26 µM]	15.8µM*!	nt
CCOC(=O)c1c(C)[nH]c2ccc3c(c12)CN1CCc2cc(OC)ccc2[C@@H]1O3	2.51µM*	nt	nt	-18.0%	-0.5%[25.6 µM]	nt
Cc1ccc(-n2nc(-c3ccc(N)cc3)cc2N)cc1	7.94µM*	nt	nt	-2.7%[2.3 µM]	-1.9%	nt
COc1ccccc1N1CCN(Cc2ccc(OC)c(OC)c2OC)CC1	nt	nt	nt	nt	-4.7%	nt
